Here are results for 40 compounds from PubChem BioAssay (NCATS).

Inconclusive results are not listed. A call without a number means that no potency is given here. Active and inactive are the calls of the source. Calls come from the whole dose curve; as a rule, active = well fitted cell-killing curve with a large enough effect; inconclusive = small, poorly fitted or top-dose-only effect, or effect the other way; inactive = flat fitted curve, though single readings scatter.

The test relates to CAOV3. Put plainly: Primary qHTS to identify gynecologic anti-cancer compounds using libraries of approved drugs and bioactive compounds (AID 1345084). Note: nearly all actives have a fitted effect of over 55% in size. Conditions: Gynecologic cancer cell panel viability, ATPlite luminescence, 48 h; series mostly up to 57.5 µM. The source says:
National Center for Advancing Translational Sciences [NCATS] Assay Overview: Chemotherapeutic drug responses vary from cancer to cancer and from patient to patient. These variations could be caused by a number of factors including patient genomic background, tumor mutations, tumor heterogeneity, and aspects of drug treatment. Chemotherapeutic drug resistance is also a common issue and can lead to ineffective treatment and patient death. Here we have profiled the cell killing effects of thousands of compounds to characterize the responses in three gynecological cancers, identify cancer-selective compounds, and understand the diversity of responses to these compounds from pan-cancer suppressors to single cell line selective compounds. In this assay, we screened a 7,914 compound drug library that included approved drug and bioactive compounds in six ovarian, three cervical, and […] placental cancer cell lines using the ATPlite assay for cell viability. […] The cervical cancer cell lines included HeLa, Ca Ski, and C-33 A. The placental cancer cell lines included JEG-3. HEK 293T cells were used as the control cell line to determine the selectivity index. ATPlite is a luminescence based assay reliant on the conversion of a luciferase substrate to light in the presence of ATP. As a cytotoxic compound will suppress growth and decrease the number of cells, the concentration of ATP will decrease, and less light signal will be detected in the well.
Assay Protocol Summary: 1,000 cells in 4 uL of media were dispensed into white, solid bottom 1536-well plates using a Multidrop Combi (Thermo Scientific). The Assay plates were incubated for 16 hours at 37 C with 5% CO2 in assay plates, followed by the addition of 23 nL of DMSO or drug dissolved in DMSO. Each compound was assayed in five concentrations (0.092, 0.46, 2.3, 11.5, and 57.5 uM), using the automated Wako 1536 Pin Tool workstation and incubated at 37 C with 5% CO2 48 hours. 4 uL of ATPlite, the ATP monitoring reagent, was then added to the each well of the assay plates using the Multidrop Combi reagent dispenser followed by incubation for 15 minutes at room temperature. The resulting luminescence was measured using the ViewLux plate reader.
On the technique in general: In qHTS, concentration-response curves come from the screen itself.
In the case of `CN1C(C(=O)Nc2ccccn2)=C(O)c2ccccc2S1(=O)=O`, the Potency entry was “inactive”.

As to `CCCCc1oc2ccccc2c1C(=O)c1cc(I)c(OCCN(CC)CC)c(I)c1`, the Potency entry is “inactive”. Under `NC12CC3CC(CC(C3)C1)C2` stands “inactive”. Consider `COc1ccc2c(c1)c(CC(=O)O)c(C)n2C(=O)c1ccc(Cl)cc1`, for which the Potency entry was “inactive”. Under `CN1CCN(CCCN2c3ccccc3Sc3ccc(Cl)cc32)CC1` stands “inactive”; under `C[C@H]1c2cccc(O)c2C(O)=C2C(=O)[C@]3(O)C(O)=C(C(N)=O)C(=O)[C@@H](N(C)C)[C@@H]3[C@@H](O)[C@@H]21`, “inactive”. With `CC[N+](CC)(CC)CCOc1cccc(OCC[N+](CC)(CC)CC)c1OCC[N+](CC)(CC)CC` the entry was “inactive”; with `O=C(C1CCCCC1)N1CC(=O)N2CCc3ccccc3C2C1` (stereo not given), “inactive”. With `CC(C(=O)O)c1cccc(C(=O)c2ccccc2)c1` (stereo not given) the entry was “inactive”; with `COc1ccc(CCN(C)CCCC(C#N)(c2ccc(OC)c(OC)c2)C(C)C)cc1OC` (stereo not given), “inactive”. As for `NCCS(=O)(=O)O`, the Potency result was “inactive”. With `NC(=O)NO` the entry was “inactive”.

With `CCOC(=O)C(C)(C)Oc1ccc(Cl)cc1`, the Potency entry is “inactive”. As to `CN(Cc1cnc2nc(N)nc(N)c2n1)c1ccc(C(=O)N[C@@H](CCC(=O)O)C(=O)O)cc1`, the Potency result is “inactive”. For `COc1nc(C)nc(Cl)c1NC1=NCCN1`, the Potency result is “inactive”. Regarding `CC1(C)O[C@H]2CC(=O)OC[C@]23[C@H]2CC[C@@]4(C)[C@H](c5ccoc5)OC(=O)[C@H]5O[C@]54[C@]2(C)C(=O)C[C@@H]13`, the Potency result was “inactive”.

Regarding `CN(C)CCOC(c1ccccc1)c1ccccc1`, the Potency result is “inactive”. Under `O=C(c1ccc(F)cc1)C1CCN(CCn2c(=O)[nH]c3ccccc3c2=O)CC1` stands “inactive”; under `C[C@@H]1CC(=O)NN=C1c1ccc(NN=C(C#N)C#N)cc1`, “inactive”; under `CCC1(C)CC(=O)NC1=O` (stereo not given), “inactive”. Under `CCOC(=O)c1ncn2c1CN(C)C(=O)c1cc(F)ccc1-2` stands “inactive”. Under `CC(CCc1ccc(O)cc1)NCCc1ccc(O)c(O)c1` (stereo not given) stands “inactive”; under `NC(=O)OCC(COC(N)=O)c1ccccc1`, “inactive”; under `CC1(CN2CCC(n3c(=O)[nH]c4ccccc43)CC2)OCc2ccccc2-n2cccc21` (stereo not given), “inactive”.

On to `Cn1ccc2cc3c(cc21)CCN3C(=O)Nc1cccnc1`, for which the Potency entry is “inactive”. With `OCCN(CCO)c1nc(N2CCCCC2)c2nc(N(CCO)CCO)nc(N3CCCCC3)c2n1` the entry was “inactive”.

As to `CCN1CCCC1CNC(=O)c1cc(S(=O)(=O)CC)c(N)cc1OC` (stereo not given), the Potency entry is “inactive”. Under `COc1cc2c(c(OC)c1OC)-c1ccc(OC)c(=O)cc1[C@@H](NC(C)=O)CC2` stands “inactive”; under `Clc1ccc2c(c1)C(N1CCNCC1)=Nc1ccccc1O2`, “inactive”.

With `COc1cc2nc(N3CCN(C(=O)C4COc5ccccc5O4)CC3)nc(N)c2cc1OC` (stereo not given), the Potency entry was “inactive”. In the case of `Cc1ccc(C(=O)Nc2ccc(S(=O)(=O)O)c3cc(S(=O)(=O)O)cc(S(=O)(=O)O)c23)cc1NC(=O)c1cccc(NC(=O)Nc2cccc(C(=O)Nc3cc(C(=O)Nc4ccc(S(=O)(=O)O)c5cc(S(=O)(=O)O)cc(S(=O)(=O)O)c45)ccc3C)c2)c1`, the Potency result was “inactive”. Under `CC(C)C(=O)Nc1ccc([N+](=O)[O-])c(C(F)(F)F)c1` stands “inactive”; under `O=c1[nH]cc(F)c(=O)[nH]1`, “inactive”.

Turning to `Cn1c(=O)c2[nH]cnc2n(C)c1=O`, the Potency result is “inactive”. Under `OCCN1CCN(CCCN2c3ccccc3Sc3ccc(C(F)(F)F)cc32)CC1` stands “inactive”. With `Clc1ccccc1C(c1ccccc1)(c1ccccc1)n1ccnc1` the entry was “inactive”; with `CCOC(=O)Nc1ccc(NCc2ccc(F)cc2)nc1N`, “inactive”. Under `COc1ccc(C2CNC(=O)C2)cc1OC1CCCC1` (stereo not given) stands “inactive”; under `Cc1ccc(-c2cc(C(F)(F)F)nn2-c2ccc(S(N)(=O)=O)cc2)cc1`, “inactive”; under `Clc1ccc2nsnc2c1NC1=NCCN1`, “inactive”.
